These results are taken from the supplement of paper PMC6555819.

For this experiment, the system named is VDR:RXRa (NR concentration 270 nM, RXRa partner concentration 90 nM). In words: PBM binding z-score (relative to random genomic background probes); higher = stronger binding; sequences stand for … in GC…GCGATTGACAGCGTAGAATGAAGG
The protocol: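 Protein-binding microarray (Agilent 4x180K custom design, double-stranded 60-nt probes: 5' GC cap, 34-nt variable region, 24-nt constant primer region; full probe sequence given). Purified or IVT nuclear receptor:RXRα heterodimers (3:1 NR:RXRα, mostly 270:90 nM) or homodimers were incubated for 1 h in PBS with 2% milk and no ligand, then detected with Alexa488 antibodies. Fluorescence from o1-orientation probes (~5 replicates averaged) was converted to z-scores against 500 random hg19 background probes. Variable regions are seed direct-repeat (DR0–DR5) sites, all their single-nucleotide variants and half-site ablations.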
AATACAGGGTCATCGTAGGACAGAGTACGCACAG: the PBM binding z-score is 5.5.
TGAATGAGGTTAAAGATCAAGGAACGTGGCGTCG gave a PBM binding z-score of 2.09.
The sequence CGAACTAGGTCATCCAGGACGGTGAATACATTGA yielded a PBM binding z-score of 3.72.
In the case of TAGCCTAGGTCATTCAGGGGCCAGTATCGAAAGC, the PBM binding z-score turned out to be 2.97.
In the case of GCTTTTAGTTGAAAGGGCAACCGAATGATTCTCG, the PBM binding z-score was 0.313.
For the sequence TCTCGGAGGACACGAAGGTCAGAGTTTTCCAGAG, the PBM binding z-score turned out to be 2.41.
Consider TCATATAGGTAAATACTAGGTGAAAGTCCGATCT, for which the PBM binding z-score came to 1.19.
In the case of TAGCCTCGGTCATGGGCCAGTATACCACGCGAAC, the PBM binding z-score is -0.162.
The sequence CCAGACATGTGAAAGGTAACTCAGTCTGGTACGC showed a PBM binding z-score of 0.207.
Sequence AATACAGGGTCACTAGGCCATAGTAGGTACGAAT displayed a PBM binding z-score of 4.25.
The value for TTACCAAGGTGAAAGGCCGTTGATGCACGCCTTG was 0.0595; that for ACTATCAGTTGAGACGAGGGCAACCGATAGGTTG was 0.625; that for CCTGCTAGGTCACTGGTCAGCTAAAGCAGCTCGC was 1.39.
The result for TAGCCTAGGTCATGGGCCAGTAAACCACGCGAAC reads 2.07; that for ACTAGCAGGCCAAGTTTGGGTGACTCAAACAAAG, -0.388; that for ATCTCTAGGTAAAGCTAGTTCAGTGAATGCAAAT, 0.818.
The result for TAGCCTAGGTCATGGGCCAGAATACCACGCGAAC reads 1.91; that for TTACCAAGGTGAAAGGTCGATGATGCACGCCTTG, 2.23.
Sequence GGAACGAGGGCAAGTTGATAGGAGAGTTTGATGG returned a PBM binding z-score of 0.886.
The value for TCAGACAGGTGAAGGTAACACAGGTACGCAGTCG was 1.05; that for TCTATCAGTTGAAGGGCAACCGACGAGTCCGTTT was 1.07.
For TCTGCTAGATCAGTTGGTCAGCTAACGAGCTGCC, the PBM binding z-score was -0.706.
CTCGAAAGGTCGTGCTCAGGTGAGTCTACCAAAC came in with a PBM binding z-score of 3.35.
The sequence AGTCAAAGTTCATGTAGGTAACGTAAGATATGCT showed a PBM binding z-score of 4.84.
The result for CCTAGCAGGCGAATCTGGGTCACTCAAGGCTTGA reads -0.0504.
The result for AGGATGAGGTTACCAAAGATCAGGGAAACGCTTG reads 1.45.
Sequence AGTCAAAGTTTAGGACGAGGTAACGTAAAGCACG displayed a PBM binding z-score of 0.00949.
The result for TCCTATAGGTAAACAGGTGAAAGTCCGTAAGTTA reads 0.775; that for CGTCAAAGTTCAACTAAGGTAACGGAAAGCACGC, 4.7; that for TCTATTAGTTGCAGGGCAACCGACGAGTCCGTTT, 0.743.
The result for TTTCCAAGGTGAAGGTCGTTGATCCCTCTGTAGA reads 1.45.
The sequence ATACCAAGGTGATCGTTAGGTCGTTGATACTAAC returned a PBM binding z-score of 0.566.
Turning to CCTACTGGGCCATTCAGAGATCATTGATCATATG, the PBM binding z-score was -0.415.
In the case of CCGACTGGGGCGGAAAGGTTACCATACCATCCGG, the PBM binding z-score came out at 1.02.
The value for TAGCCTAGGTCTTTGGGCCAGTATAGTACGCATC was -0.592; that for GCGACTGGGGAATCAGCAGGTTACCATAACTTAA was -0.497.
Turning to ATCTCTAGGTAAAGATAGTTCGGTGAATGCAAAT, the PBM binding z-score came out at 0.244.
The result for CCTTACGGGTGACTCCAGGTTATAGCATCGGAGT reads 0.497; that for AGAATGACGTTACCAAAGATCAGGGAAACGCTTG, -0.434.
The result for TCTACAGGGTCAAAGGCCAGAGTACGAATGTCGA reads 4.56.
